Screening results (PubChem BioAssay)
Most compounds without a hit are left out; they make up all but 5.4% or so of the library.
PP1 counter: PP1-alpha phosphatase inhibitors, primary screen, counter-screen for PP5 inhibitor project, biochemical, fluorescence, OMFP substrate, single point; Serine/threonine-protein phosphatase PP1-alpha catalytic subunit (Homo sapiens), P62136; AID 2235, 2010; purified PP1alpha; 320,000 compounds, 0.9% hits; inhibition, % at 6.7 µM;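 active = inhibition above the mean inhibition of all tested compounds plus 3 SD, computed separately for each screening campaign, cut at about 15% in these data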
CSC inhib: cancer stem cell viability inhibitors, primary screen, luminescence | 300,000 compounds, 1.1% hits | inhibition, % at 7.5 µM | cancer stem cell-like cells viability | AID 2717, 2010; in the data active = inhibition above about 75%; inconclusive = no clear call, values can overlap the other calls; tested in HMLE shEcad cells
ALR inh: inhibitors of human ALR sulfhydryl oxidase, primary screen, biochemical, H2O2 detection, HRP-luminol luminescence, single point; FAD-linked sulfhydryl oxidase ALR (Homo sapiens), P55789; purified ALR, DTT oxidation; inhibition, % (no concentration beside the values); 290,000 compounds, 3.8% hits; AID 485317, 2010;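 active = mean replicate inhibition above about 79%, with every replicate also reaching it, limit read from the data; inconclusive = only one of the two criteria met; inactive = mean below limit and not every replicate reaching it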
Target sequence (P55789 whole entry, looked up): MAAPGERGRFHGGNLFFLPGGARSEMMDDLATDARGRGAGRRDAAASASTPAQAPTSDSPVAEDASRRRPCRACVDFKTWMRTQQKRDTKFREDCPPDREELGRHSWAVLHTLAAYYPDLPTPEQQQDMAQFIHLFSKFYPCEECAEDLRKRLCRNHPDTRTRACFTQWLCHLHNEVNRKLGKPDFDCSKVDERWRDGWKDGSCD
Calb FLC: C. albicans growth inhibition with fluconazole, primary screen, CaCi-2 strain, Alamar Blue fluorescence. growth inhibition, % (test concentration not listed). C. albicans CaCi-2 (fluconazole-resistant clinical isolate) + fluconazole, 48 h. AID 1979, 2009. 300,000 compounds, 0.57% hits;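 active = growth inhibition above about 58% in most replicates, limit read from the data, passing the limit was not always enough; inconclusive = exactly half the replicates above a set limit; inactive = most replicates below a set limit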;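 also: all wells also contain fluconazole at 8 µg/ml as a sub-toxic cotreatment; 0% = median of DMSO wells and 100% = median of geldanamycin control wells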
PP5 inh: PP5 phosphatase inhibitors, primary screen, biochemical, fluorescence; 320,000 compounds, 0.18% hits; purified PP5c, OMFP substrate fluorescence; AID 1987, 2009; Serine/threonine-protein phosphatase 5 (Homo sapiens), P53041; inhibition, % at 6.7 µM;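 active = inhibition above the campaign's mean inhibition across all tested compounds plus 3 SD, cut at about 9.5% in these data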;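 also: 0% = DMSO only and 100% = 100 µM cantharidin control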
Target sequence (P53041 whole entry, looked up): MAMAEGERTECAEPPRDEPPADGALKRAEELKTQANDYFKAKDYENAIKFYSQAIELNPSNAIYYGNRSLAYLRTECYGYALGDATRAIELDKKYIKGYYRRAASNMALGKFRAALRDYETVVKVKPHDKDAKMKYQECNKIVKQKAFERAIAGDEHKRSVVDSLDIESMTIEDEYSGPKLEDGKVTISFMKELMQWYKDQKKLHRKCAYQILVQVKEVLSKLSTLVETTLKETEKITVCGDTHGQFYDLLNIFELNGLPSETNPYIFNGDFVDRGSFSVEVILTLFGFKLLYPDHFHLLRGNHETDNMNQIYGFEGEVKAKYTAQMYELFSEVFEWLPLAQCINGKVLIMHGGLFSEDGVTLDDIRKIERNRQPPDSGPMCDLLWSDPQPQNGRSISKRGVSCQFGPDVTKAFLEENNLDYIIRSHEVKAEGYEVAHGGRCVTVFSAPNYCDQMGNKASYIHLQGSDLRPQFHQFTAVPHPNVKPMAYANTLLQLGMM
PP5 conf: PP5 phosphatase inhibitors, confirmation, biochemical, fluorescence, human; AID 2331, 2010; 460 compounds, 22% hits; shares compounds with PP5 inh; Purified PP5, fluorogenic phosphatase substrate; inhibition, % at 6.7 µM; in the data active = inhibition above about 9.5%
PP1 inh counter: PP1 phosphatase inhibitors, counter-screen for PP5 inhibitor project, biochemical, fluorescence, triplicate | PP1 enzyme, fluorescent phosphatase substrate | 460 compounds, 4% hits | inhibition, % at 6.7 µM | shares compounds with PP5 inh | AID 2355, 2010; in the data active = inhibition above about 16%
Starred values were filed as active, the others as inactive; u = inconclusive; x = not tested or not shown.

SMILES | PP1 counter | CSC inhib | ALR inh | Calb FLC | PP5 inh | PP5 conf | PP1 inh counter
C=CCOc1c(Br)cc(CNn2cn[nH]c2=S)cc1OC | -3.6 | -5.4 | 92.4* | 46.2 | 2.5 | x | x
COc1ccc(C(=O)CC(Nc2ccc([N+](=O)[O-])cc2)c2ccc(OC)cc2)cc1 (stereo not drawn) | 0.8 | 15.9 | 0.6 | -10.0 | 2.6 | x | x
Cc1cccc(OCC(=O)N/N=C/c2sc(=O)n(Cc3cccc(C(=O)O)c3)c2Cl)c1 | 2.8 | -12.0 | 14.8 | 2.0 | 12.5* | -2.6 | -1.4
CCNc1nc(OC)nc(Oc2ccc(=O)n(-c3ccccc3)n2)n1 | -1.9 | x | 2.1 | -3.1 | -2.2 | x | x
CC(C)Oc1cccc(C(=O)NC(=S)Nc2ccc3c4c(cccc24)CC3)c1 | -0.5 | 37.4 | -5.9 | 2.5 | 1.1 | x | x
Cc1cccc(NC(=O)c2nc[nH]c2C(=O)N[C@@H](CCCCNC(=O)OC(C)(C)C)C(=O)OC(C)(C)C)c1 | 3.3 | x | -8.8 | 3.2 | 11.4* | 5.2 | 5.8
Nc1nc(NC(=O)c2cccs2)nn1-c1ccccc1 | 3.2 | -4.2 | 1.0 | 5.4 | 1.4 | x | x
COc1ccc(NC(=S)Nc2ccc3nsnc3c2)cc1 | 3.0 | 11.3 | 6.4 | -17.4 | 11.9* | 47.4* | 0.3
C=C(C)Cn1c(-c2cccc([N+](=O)[O-])c2)n[nH]c1=S | 0.4 | -6.4 | 62.4 | 33.4 | -0.5 | x | x
COc1cc(C(=O)NCCC(=O)NC2CCC(C)CC2)cc(OC)c1OC (stereo not drawn) | -8.6 | 9.2 | -1.0 | -9.5 | 0.7 | x | x
COc1cc2c(cc1OC)C(c1cccs1)N(C(=O)C(C)C)CC2 (stereo not drawn) | 0.0 | 18.4 | u | 6.8 | 9.9* | -5.1 | -5.3
O=[N+]([O-])c1cccc(-c2n[nH]c(=S)n2-c2ccc(Br)cc2)c1 | 0.2 | 10.3 | 94.8* | 33.6 | -0.3 | x | x
CC(=O)C(C(C)=O)C1(O)C(=O)c2ccccc2C1=O | 3.4 | -15.6 | 33.7 | -3.2 | 14.3* | 38.4* | 3.3
COc1ccc(N2C(=O)CC(NNc3nc4ccccc4s3)C2=O)cc1 (stereo not drawn) | -2.3 | -6.3 | -1.5 | u | 12.0* | 0.3 | 0.4
ONC(=Nc1ccccc1Cl)c1ccccc1Cl | 2.0 | -8.4 | 22.9 | 29.9 | 12.6* | -0.7 | -0.1
C=CCn1c(SCC(=O)OCc2ccccc2)nc2c1c(=O)n(C)c(=O)n2C | -0.1 | -3.0 | -7.3 | 0.4 | 0.3 | x | x
Cc1cc(C)n(-c2ccc(Oc3ccccc3)c(S(=O)(=O)O)c2)n1 | -3.9 | -9.3 | 8.3 | -3.8 | 3.2 | x | x
COCCCn1c(CCC(=O)O)ccc1-c1cccs1 | -0.7 | -6.1 | 98.2* | -9.0 | 3.1 | x | x
Cc1ccc(OCC(=O)Nc2ccc(S(=O)(=O)Nc3ccccn3)cc2)c(C)c1 | 0.7 | 5.0 | -3.5 | 1.5 | 0.3 | x | x
S=c1[nH]nc(-c2ccco2)n1/N=C/c1cccs1 | -3.0 | -10.4 | 11.6 | 50.3 | 2.4 | x | x
Clc1nc(Nc2ccccc2)nc(Nc2ccccc2)n1 | 3.2 | 15.6 | 10.5 | 0.9 | 5.9 | x | x
COc1ccc(Br)c(C(=O)Nc2ccc(F)cc2)c1 | 4.8 | x | -3.5 | -1.6 | 16.0* | -3.4 | -4.0
O=C(NN1C(=O)/C(=C/c2cc([N+](=O)[O-])ccc2O)SC1=S)c1ccccc1O | 1.7 | -13.2 | 80.8* | 1.4 | 1.8 | x | x
CCOC(=O)c1c(N)sc(C(=O)Nc2ccccc2F)c1C | -4.0 | -0.7 | -3.4 | -2.6 | 0.0 | x | x
CC(C)=CC(=O)N1CCCc2ccccc21 | 6.7 | -7.2 | 1.9 | -4.6 | 9.7* | -4.4 | -6.0
SMILES | PP1 counter | CSC inhib | ALR inh | Calb FLC | PP5 inh | PP5 conf | PP1 inh counter
CCOC(=O)/C=C/C(=O)Nc1ccc(S(=O)(=O)Nc2c(C)cc(C)cc2C)cc1 | -4.2 | 43.7 | x | 21.8 | 9.6* | 2.9 | 4.8
C=CCN1C(c2ccccc2)=CS/C1=C(/C#N)c1nnc(N2CCOCC2)n1-c1ccccc1 | -3.0 | -17.4 | 98.6* | -5.8 | -2.3 | x | x
C=C(C)C1CC=C(C)/C(=N/NC(=O)CNc2ccc(OCC)cc2)C1 (stereo not drawn) | 7.1 | 0.3 | -7.9 | 2.3 | 9.6* | -0.4 | 5.8
COc1ccc(/C=N/Nc2cc(N3CCCC3)nc(N3CCCC3)n2)cc1 | 6.3 | 91.7* | -42.6 | 25.3 | 16.0* | 33.5* | 17.5*
CC(C)C[C@H](NC(=O)c1[nH]cnc1C(=O)N[C@@H](C)c1ccccc1)C(=O)OC(C)(C)C | 9.3 | -13.4 | -0.5 | 4.4 | 9.9* | 9.7* | 8.8
COc1cc(CC(=O)Nc2ccc(N3CCOCC3)cc2)cc(OC)c1OC | 1.4 | -34.8 | 15.2 | -8.1 | 2.1 | x | x
Cc1cccn2c(CNCCCn3ncc4ccccc43)c(C(=O)N3CCCCC3)nc12 | -3.1 | 13.9 | -19.0 | -1.5 | 0.1 | x | x
COc1ccc(C)cc1NC(=O)CSc1nc2ccccc2nc1N1CC(C)OC(C)C1 (stereo not drawn) | 1.2 | 15.4 | -12.8 | 4.9 | 4.3 | x | x
Oc1cccc(Nc2nc(O)c(/C=C3\C=Nc4ccccc43)s2)c1 | -1.1 | 54.2 | 13.2 | x | -0.2 | x | x
Cc1ccnc(SCC(=O)c2ccc(Br)s2)n1 | -1.0 | -9.0 | 84.9* | 11.2 | -2.9 | x | x
Cc1[nH]c2ccccc2c1Cc1n[nH]c(=S)n1C | -5.4 | 3.5 | 47.9 | 15.7 | 3.2 | x | x
CCOc1ccc(N=C2NN=C(c3cc(C)n(CC4CCCO4)c3C)CS2)cc1 (stereo not drawn) | 13.5 | x | x | -6.2 | -2.1 | x | x
Cc1ccc(Cc2cnc(NC(=O)c3ccco3)s2)cc1 | 1.0 | 50.2 | 13.7 | u | 1.4 | x | x
Oc1ccc(/C=N/Nc2cc(N3CCCC3)nc(N3CCCC3)n2)cc1 | 3.4 | 5.3 | 14.2 | -4.0 | 15.5* | 36.9* | 13.7
O=C(O)C1C2C=CC(C2)C1C(=O)Nc1cccc(F)c1 (stereo not drawn) | -4.9 | -5.2 | -6.3 | 5.5 | 0.6 | x | x
Cc1ccc(S(=O)(=O)CCC(=O)Nc2nc(-c3cccnc3)cs2)cc1 | -1.3 | -5.3 | -6.7 | 4.1 | 1.5 | x | x
O=C(NC1(O)C(=O)c2ccccc2C1=O)c1ccccc1 | 0.9 | -0.6 | 38.5 | -3.7 | 14.8* | 38.7* | 12.7
